Assay results taken from PubChem BioAssay (NCI).
Compounds without any hit were thinned out: in the full panel of roughly 79,000, 15% have a hit. Active and inactive are the calls of the source. Rule as the data show it: active = growth inhibition above about 70%; inactive = the rest. Where a SMILES comes first, the peptide text is derived from it. [ ]: non-standard residue; d: D form. The star is where a group is joined. ξ: configuration not given here. dThr(3ξ) = CC(O)[C@@H](N)C(=O)O; dNMeL = CN[C@H](CC(C)C)C(=O)O; OBn = c1ccc(CO*)cc1; ξLac = CC(O)C(=O)O

Legend:
[1] = NCI Yeast Anticancer Drug Screen. Data for the rad50 strain (AID 155);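 also: 0% = growth of vehicle-only cultures of the same strain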; conditions: S. cerevisiae rad50 strain growth inhibition; at 50.0 µM; stronger effect = higher value
Outline: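 Vehicle-treated cultures provide the reference for the growth inhibition reported for compound-exposed, repair-deficient yeast.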

[2] = NCI Yeast Anticancer Drug Screen. Data for the mec2-1 strain (AID 157); conditions: S. cerevisiae mec2-1 strain, at 50.0 µM, stronger effect = higher value
Outline: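 Yeast mec2-1 mutant treated with compound. Readout: growth inhibition vs vehicle controls.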

[3] = NCI Yeast Anticancer Drug Screen. Data for the sgs1 mgt1 strain (AID 161);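 also: 0% = growth of cultures given vehicle only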; conditions: S. cerevisiae sgs1 mgt1 strain, at 50.0 µM, stronger effect = higher value
Outline: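 Read-out: growth inhibition vs vehicle controls. Cells: mutant yeast strain deficient in DNA damage repair.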

[4] = NCI Yeast Anticancer Drug Screen. Data for the cln2 rad14 strain (AID 165);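 also: 0% = growth equal to vehicle treated cultures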; conditions: S. cerevisiae cln2 rad14 strain, at 50.0 µM, stronger effect = higher value
Outline: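 cln2 rad14 yeast strain; compound exposure; growth inhibition read vs vehicle controls.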

[5] = NCI Yeast Anticancer Drug Screen. Data for the bub3 strain (AID 167); conditions: S. cerevisiae bub3 mutant strain, at 50.0 µM, stronger effect = higher value
Outline: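 Mutant yeast screening strain plus compound; vehicle-treated cultures serve as the 0% inhibition reference.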

[6] = NCI Yeast Anticancer Drug Screen. Data for the mlh1 rad18 strain (AID 175); conditions: S. cerevisiae mlh1 rad18 strain growth inhibition; at 50.0 µM; stronger effect = higher value
Outline: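 Yeast w/ defined DNA-repair lesions; compound exposure; growth vs vehicle controls → % inhibition.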

SMILES	growth inhibition [1]	growth inhibition [2]	growth inhibition [3]	growth inhibition [4]	growth inhibition [5]	growth inhibition [6]
CC1OC(n2ccc(NC(=O)c3ccc(NC(=O)C(C)(N)CO)cc3)nc2=O)CCC1OC1OC(C)C(N(C)C)C(O)C1O (configuration not stated)	30.4% (inactive)	-0.8% (inactive)	6.05% (inactive)	6% (inactive)	1.75% (inactive)	28.8% (inactive)
Oc1ccccc1-c1nc2ccccc2s1	-0.25% (inactive)	-37% (inactive)	7.85% (inactive)	-2.7% (inactive)	10.3% (inactive)	-10.2% (inactive)
COc1nc(OC)c2[nH]cnc2n1	17.6% (inactive)	15.3% (inactive)	13.1% (inactive)	-38.7% (inactive)	-1.35% (inactive)	14.7% (inactive)
COC(=O)C1(CC(=O)c2ccccc2)NC(=S)NC(=O)C1C#N (configuration not stated)	1.85% (inactive)	-13.9% (inactive)	-24.4% (inactive)	-15.8% (inactive)	-33.5% (inactive)	-3.35% (inactive)
O=S1OCC#CCOS(=O)OCC#CCO1 (configuration not stated)	-7.1% (inactive)	-23.8% (inactive)	-7.5% (inactive)	-6.2% (inactive)	-3.7% (inactive)	7.7% (inactive)
O=[N+]([O-])c1ccc2c(c1)/C(=N/O)CCC2	0.5% (inactive)	-0.55% (inactive)	1.05% (inactive)	-86.4% (inactive)	-15.8% (inactive)	4.05% (inactive)
Cc1ccc(S(=O)(=O)C2(NC(=O)c3ccc(Cl)cc3)CC2)cc1	10.6% (inactive)	15.5% (inactive)	-6.9% (inactive)	5.4% (inactive)	-11.5% (inactive)	-2.4% (inactive)
c1csc(C(NC2=NCCO2)C2CC2)c1 (configuration not stated)	-32.9% (inactive)	-11.2% (inactive)	-22.9% (inactive)	-25.1% (inactive)	-27.5% (inactive)	41.8% (inactive)
CSC(N)=Nc1c(C)cccc1C	3.55% (inactive)	22.9% (inactive)	5.35% (inactive)	-4.1% (inactive)	2.9% (inactive)	-16.7% (inactive)
O=C1CCCCC1C(O)(C(F)(F)F)C(F)(F)Cl (configuration not stated)	-20.4% (inactive)	-28.9% (inactive)	-36.7% (inactive)	-13.7% (inactive)	-30.2% (inactive)	-20.1% (inactive)
CC(C)=Nn1cnc2nccnc2c1=O	2.55% (inactive)	-6.05% (inactive)	-14.2% (inactive)	-40% (inactive)	-13.3% (inactive)	-1.6% (inactive)
CCOC(=O)NN(C(=O)OCC)C(C(C)=O)c1ccccc1 (configuration not stated)	3.95% (inactive)	-3.35% (inactive)	-10.8% (inactive)	-9.35% (inactive)	-0.7% (inactive)	17.3% (inactive)
Nc1nc(N)c(-c2ccccc2)c(CCC(=O)Nc2ccc(Cl)cc2)n1	-34.8% (inactive)	3.95% (inactive)	-3.35% (inactive)	-27.9% (inactive)	-21.5% (inactive)	7.8% (inactive)
CC(C)(C)OC(=O)c1cccc(Br)c1	-8.1% (inactive)	-12.8% (inactive)	-4.55% (inactive)	15.2% (inactive)	12.8% (inactive)	11.1% (inactive)
COC(=O)CCc1cccnc1/C=N/O	-26.9% (inactive)	-31.8% (inactive)	-11.8% (inactive)	4.7% (inactive)	-11.7% (inactive)	-17.4% (inactive)
CO/N=C\c1cc[n+](C)cc1	11.7% (inactive)	24.6% (inactive)	18.9% (inactive)	30.7% (inactive)	55% (inactive)	19.2% (inactive)
Cc1ccc(S(=O)(=O)Oc2c(Cl)cc(Cl)cc2Cl)cc1	-2.4% (inactive)	9.35% (inactive)	26.4% (inactive)	-19.1% (inactive)	24.8% (inactive)	29.8% (inactive)
CC1=NNC(=O)C1CCS (configuration not stated)	-3.55% (inactive)	4.35% (inactive)	-1.45% (inactive)	-3.1% (inactive)	-8% (inactive)	-7.4% (inactive)
ClCCCCCc1c2nc(c(CCCCCCl)c3ccc([nH]3)c(CCCCCCl)c3ccc([nH]3)c(CCCCCCl)c3nc1C=C3)C=C2	-14.2% (inactive)	-19.1% (inactive)	-20.6% (inactive)	3.75% (inactive)	4.9% (inactive)	-47.4% (inactive)

SMILES	growth inhibition [1]	growth inhibition [2]	growth inhibition [3]	growth inhibition [4]	growth inhibition [5]	growth inhibition [6]
c1csc(-c2cc(-c3ccsc3)c(-c3cccs3)s2)c1	-46.6% (inactive)	-62.7% (inactive)	-33.4% (inactive)	-0.1% (inactive)	-1.4% (inactive)	-34.3% (inactive)
CC1=N/C(=C\c2ccc(N)cc2)C(=O)N1Nc1nnc(NN2C(=O)/C(=C/c3ccc(N)cc3)N=C2C)c2ccccc12	-11.7% (inactive)	-13.3% (inactive)	1.2% (inactive)	7.35% (inactive)	-30.4% (inactive)	-2.35% (inactive)
CNC(=O)OCc1c(COC(=O)NC)c(-c2ccc(F)cc2)n2c1CCC2	23.8% (inactive)	12.7% (inactive)	-15.9% (inactive)	18.7% (inactive)	7.55% (inactive)	52.6% (inactive)
Cc1nc2nc(N)nnc2c(=O)[nH]1	-7.25% (inactive)	3.2% (inactive)	-18.8% (inactive)	-13.8% (inactive)	-1.75% (inactive)	-0.1% (inactive)
O=C(NCCN1CCCC1)NC1CCCCC1	-2.25% (inactive)	2.35% (inactive)	3.85% (inactive)	-69.5% (inactive)	8.2% (inactive)	14.8% (inactive)
Cc1cccc(C)c1NC(=S)NC(=O)c1cccc(Cl)c1	-13.6% (inactive)	-23% (inactive)	-2.9% (inactive)	-10.5% (inactive)	-20.4% (inactive)	-16.6% (inactive)
O=C1C=C(Nc2ccccc2C(=O)CC(=O)C(=O)Nc2ccc(Cl)cc2)c2ccccc2C1=O	5.05% (inactive)	0.95% (inactive)	6.9% (inactive)	-3.05% (inactive)	42.5% (inactive)	9.8% (inactive)
Cc1cc(CN2CCCCC2)c(O)c(CN2CCCCC2)c1	-4.3% (inactive)	-18.9% (inactive)	-13.4% (inactive)	-0.2% (inactive)	-29.4% (inactive)	-7.05% (inactive)
c1csc(C2N3CCN(CC3)C(c3cccs3)N3CCN2CC3)c1 (configuration not stated)	-1.6% (inactive)	-16.7% (inactive)	23.8% (inactive)	10.1% (inactive)	-5.25% (inactive)	3.1% (inactive)
O=C(OC1CC2CCC23CCC13)c1ccccc1 (configuration not stated)	-1.35% (inactive)	6.1% (inactive)	10.2% (inactive)	-7.6% (inactive)	-37.5% (inactive)	-18.9% (inactive)
CC(=O)OC(C)[C@@H](NC(=O)[C@@H](CC(C)C)N(C)C(=O)[C@@H]1CCCN1C(=O)C(C)O)C(=O)OCc1ccccc1 (some centres not stated) (H-[ξLac]P[dNMeL][dThr(3ξ)](Ac)-OBn)	8.75% (inactive)	24.4% (inactive)	-16.8% (inactive)	8.2% (inactive)	-30.4% (inactive)	-37.3% (inactive)
Cc1ccc(Sc2cccc3c2C(=O)c2c(Sc4ccc(C)cc4)cccc2C3=O)cc1	-18.9% (inactive)	9.05% (inactive)	-24.5% (inactive)	-12.4% (inactive)	-2.7% (inactive)	-11.3% (inactive)
COc1ccc2c(c1)c(CC(=O)O)c(Br)n2Cc1ccccc1	27.9% (inactive)	33.4% (inactive)	12% (inactive)	21.4% (inactive)	20.1% (inactive)	77.7% (active)
CC(C(=O)O)C(Nc1ncnc2c1ncn2C1OC(CO)C(O)C1O)C(=O)O (configuration not stated)	-8.4% (inactive)	-12.2% (inactive)	-27.6% (inactive)	-2.1% (inactive)	3.5% (inactive)	-26.4% (inactive)
Nc1c(I)cc([N+](=O)[O-])cc1I	32.8% (inactive)	2.6% (inactive)	18% (inactive)	-16.4% (inactive)	25.9% (inactive)	19.9% (inactive)
CCC(=O)C(CC)c1ccccc1OC (configuration not stated)	8.75% (inactive)	-8.35% (inactive)	4.65% (inactive)	16.5% (inactive)	5.45% (inactive)	15% (inactive)
O=C(O)C(=O)Cc1c[nH]c2ccccc12	1.2% (inactive)	-7.55% (inactive)	29.4% (inactive)	7.3% (inactive)	-11.1% (inactive)	-3.7% (inactive)
COc1cccc(C2CC(c3cc(OC)c(OC)c(OC)c3)CC(c3cccc(OC)c3)N2)c1 (configuration not stated)	-5.4% (inactive)	1.45% (inactive)	15.2% (inactive)	16.4% (inactive)	19.6% (inactive)	5.7% (inactive)
